# According to PubChem BioAssay AID1347076 (National Center for Advancing Translational Sciences (NCATS), 2019):
# Hit rate of the full screen: of about 400,000 compounds, about 13,000 (3.2%) were called active. Roughly 18% stayed inconclusive and do not appear here. Calls follow the shape of the dose curve; as a rule, active = well fitted cell-killing curve with a large enough effect; inconclusive = small, poorly fitted or top-dose-only effect, or effect the other way; inactive = flat fitted curve, though single readings scatter. This excerpt belongs to a sample that is enriched for actives.
# Test: qHTS assay for MDR1-selective chemotherapeutics: Primary screen using the drug-selected MDR subline cells KB-V1; also: nearly all actives have a fitted effect of over 60% in size
# Conditions: KB-V1 MDR cells viability, CellTiter-Glo, 72 h; series mostly up to 46.1 µM; activity change, negative = cytotoxicity: at the top concentration
# Summary of the method: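 Cells of the MDR subline KB-V1 are plated, dosed with compound at multiple concentrations, and incubated 72 h at 37 degrees C; CellTiter-Glo is then added and luminescence read after 10 min.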
# % is scaled to controls: 0 for no effect and ±100 for the full control effect; potency is read from the fitted curve at half-maximal effect.
SMILES,"activity change, negative = cytotoxicity",Potency
COc1ccccc1OCc1nc2ccccc2s1,-20% (inactive),–
O=S1(=O)CC(N2CCN(Cc3ccccc3F)CC2)CN1Cc1cn(Cc2ccccc2)nn1 (configuration not stated),3.29% (inactive),–
CC(=O)Nc1cccc(-c2csc(Nc3cccc(C)n3)n2)c1,–,20.6 µM (active)
CC1CCCC(C)N1C(=O)COC(=O)c1ccccc1C(=O)c1ccccc1 (configuration not stated),-3.83% (inactive),–
COc1c(Cl)cc(Cl)cc1C(=O)Nc1cccc2cccnc12,-0.513% (inactive),–
CCCCn1c(SCC(=O)NCCc2ccc(OC)c(OC)c2)nc2c1c(=O)n(C)c(=O)n2C,0% (inactive),–
COc1cccc(NC(=O)C2(C)CCN2C(=O)CCC2CCCC2)c1 (configuration not stated),-2.07% (inactive),–
O=c1c2ccccc2nc2n1C(CSc1ccc(F)cc1)CN2 (configuration not stated),-3.49% (inactive),–
CC(C)(O)C#Cc1ccc(CNC[C@H]2O[C@@H](n3cnc4c(=O)[nH]c(N)nc43)[C@H](O)[C@@H]2O)s1,8.09% (inactive),–
COc1cccc(-c2cnc(C(O)c3ccccc3OC)[nH]2)c1 (configuration not stated),14.8% (inactive),–
CN(c1ccccc1)S(=O)(=O)c1cc(C(=O)OCC(=O)N2CCN(C(=O)c3ccco3)CC2)ccc1Cl,-22.2% (inactive),–
COC(=O)C[C@@H]1C=C[C@@H](NC(=O)c2cccnc2)[C@@H](CO)O1,-2.5% (inactive),–
COC(=O)c1c(NC(=O)CSc2nncs2)sc2c1CCCCC2,–,23.1 µM (active)
Cc1ccc(S(=O)(=O)c2nnn3c2nc(N2CCN(c4ccccc4F)CC2)c2cc(Cl)ccc23)cc1C,0% (inactive),–
O=C(NCCCN1CCOCC1)c1ccc(N2CCCC2)c([N+](=O)[O-])c1,-11.8% (inactive),–
COCCNC(=O)C1C(=O)Nc2ccccc2C(=O)N1c1ccc2c(c1)OCCO2 (configuration not stated),-6.15% (inactive),–
CCc1nc2c(OCCOc3ccccc3)cccn2c1N(C)C(=O)c1ccc(OC)cc1,-18.3% (inactive),–
CCOC(=O)CSC1=Nc2ccccc2C2=NC(CCC(=O)NCc3ccc(F)cc3)C(=O)N12 (configuration not stated),8.51% (inactive),–
CCCCNC(=O)c1ccccc1NC(=O)C1=C(C)OCCS1,-18.7% (inactive),–
CC1CCN(c2ccc([N+](=O)[O-])c(SCCO)c2)CC1,-1.25% (inactive),–
CC1(C)CC(=O)c2cc(C(=O)NCc3ccccc3)c(=O)[nH]c2C1,20.8% (inactive),–
CCCCn1nnnc1C(c1cccc(OC)c1OC)N1CCN(C/C=C/c2ccccc2)CC1 (configuration not stated),14.1% (inactive),–
O=C(NNS(=O)(=O)c1ccc(Cl)cc1)C1CCN(Cc2ccccc2)CC1,-3.31% (inactive),–
Cc1ccc(C(=O)OCc2nc(N)nc(Nc3ccccc3C)n2)cc1,10.4% (inactive),–
CC1(C)Cc2cccc(OCC(=O)N3CCN(c4ccc([N+](=O)[O-])cc4)CC3)c2O1,–,2.59 µM (active)

SMILES,"activity change, negative = cytotoxicity",Potency
COc1cccc(CNC(=O)c2nnn(CC(=O)Nc3cc(Cl)ccc3C)c2N)c1,2.29% (inactive),–
Cc1ccccc1CNC(=O)CSc1nnc(C)c2c(C)n(-c3ccccc3)nc12,-1.14% (inactive),–
CCOC(=O)c1ccc(-c2ccc3ncnc(N(C)Cc4sccc4C)c3c2)o1,-3.7% (inactive),–
Cc1ccc2[nH]c(=O)c(CN(CC3COCCO3)C(=O)Nc3ccccc3C)cc2c1 (configuration not stated),-18.7% (inactive),–
O=C(c1cn2ccccc2n1)N1CCc2c([nH]c3ccccc23)C1c1ccccn1 (configuration not stated),-24.4% (inactive),–
CC(NS(=O)(=O)c1ccc(Br)cc1)C(=O)NCC1CCCO1 (configuration not stated),22.2% (inactive),–
CC(=O)NC(c1ccccc1)c1nc(-c2cccc(C(C)C)c2)cs1 (configuration not stated),-17.7% (inactive),–
Oc1c(CN2CCN(c3ccc(F)cc3)CC2)cc(Cl)c2cccnc12,–,5.17 µM (active)
CC(=O)Nc1ccc(-c2ccnc3c2CC(C(=O)NC(C)C)O3)cc1 (configuration not stated),-3.89% (inactive),–
CC(C)C[C@H]1CN([C@@H](Cc2ccccc2)CN2CCC[C@@H]2CN2C(=O)C(=O)NC[C@@H]2Cc2ccc(O)cc2)C(=O)C(=O)N1CCc1ccccc1,13.8% (inactive),–
COc1cccc(CN2CCC(C(=O)NC(c3ccc4c(c3)OCO4)c3ccccn3)CC2)c1 (configuration not stated),3.03% (inactive),–
O=c1cc(CCl)nc2scc(-c3ccccc3)n12,-0.12% (inactive),–
COc1cc(/C=C2\Oc3ccc(C#Cc4ccc(O)cc4)cc3C2=O)cc(OC)c1,–,7.31 µM (active)
Cn1c(Nc2ccc(F)cc2)nc2cc(-c3ccsc3)sc2c1=O,3.2% (inactive),–
OCCNc1nc(Nc2ccc(Cl)c(Cl)c2)nc2ccccc12,–,9.2 µM (active)
COc1ccc(C(=O)Nc2nc(-c3ccc(S(=O)(=O)N4CCOCC4)cc3)cs2)cc1,–,16.4 µM (active)
COc1ccccc1CNc1nc(Nc2ccccc2Cl)c2sccc2n1,-8.34% (inactive),–
Cc1cc(C)c2[nH]c(=O)c(CN(Cc3ccccc3)C(=S)NCCCN(C)C)cc2c1,20.3% (inactive),–
COC(=O)c1ccc2c(c1)S(=O)(=O)NC2C (configuration not stated),35.1% (inactive),–
COc1cc(C(O)c2nc(-c3cccc(C(=O)O)c3)cs2)ccc1F (configuration not stated),0% (inactive),–
CCCCC[C@H](C)N1C[C@@H](COCc2ccccc2)Oc2cc(N3CCC[C@@H]3CO)ccc2S1(=O)=O,13.8% (inactive),–
Cc1ccc(OCCOc2cccc(/C=N/NC(N)=O)c2)cc1,1.37% (inactive),–
CCOc1ccc(S(=O)(=O)N2CCN(C(=S)NCC3CCCO3)CC2)cc1 (configuration not stated),-3.32% (inactive),–
Cc1ccc(Sc2ccc(NC(=O)c3ccc(F)cc3)cc2C#N)cc1,0% (inactive),–
Cc1ccc(S(=O)(=O)NCc2csc(C)n2)c(C)c1,10.2% (inactive),–

SMILES,"activity change, negative = cytotoxicity",Potency
COc1cccc(C(O)c2ncc(-c3ccc4ccccc4c3)[nH]2)c1 (configuration not stated),-14.9% (inactive),–
O=c1[nH]c(CN2CCOCC2)nc2cc(Cl)ccc12,-7.03% (inactive),–
Cc1cc(Nc2ccc(Br)cc2)nc2ccccc12,0% (inactive),–
COc1ccc(CN2C[C@H]3CON(C)[C@H]3C[C@H]2c2ccc(-c3cccc(F)c3)cc2)cc1,0.771% (inactive),–
CC(=O)Nc1ccc2nc(NC(=O)CS(=O)(=O)c3ccc(F)cc3)sc2c1,-2.91% (inactive),–
COc1ccccc1C(=O)NC(=S)Nc1ccc(N2CCOCC2)cc1,-7.19% (inactive),–
COC(=O)[C@]12CCCCC=C1N(Cc1ccco1)C(=O)[C@H](CC(=O)NCCCCc1ccccc1)C2,16.2% (inactive),–
COCCNS(=O)(=O)c1cc(-c2nn3c(C)nnc3c3ccccc23)ccc1C,5.47% (inactive),–
CCOC(=O)[C@]12CCC=C1N(Cc1ccccc1)C(=O)[C@H](CC(=O)N1CCCC1)C2,-9.13% (inactive),–
CCOCCn1ccc2c(OCC(=O)NCc3ccc(C)cc3)cccc2c1=O,-4.93% (inactive),–
O=C(CCC1CCCN(C(=O)Cc2ccc(F)cc2)C1)N1CCN(c2ccccn2)CC1 (configuration not stated),–,16.4 µM (active)
CC1CCCN(CC(=O)Nc2cc(Cl)ccc2Oc2ccccc2)C1 (configuration not stated),2.14% (inactive),–
Cc1ccc(C(=O)Nc2ccc(C(=O)O)cc2)cc1S(=O)(=O)Nc1ccccc1,1.49% (inactive),–
Cc1c(C)c(C)c2[nH]c(=S)[nH]c2c1C,–,3.66 µM (active)
CCC(C)N1C(=O)S/C(=C/c2ccc(Sc3nc4ccccc4[nH]3)o2)C1=O (configuration not stated),–,5.17 µM (active)
Cc1cc(=O)[nH]c(SCC(=O)Nc2ccc(Br)cc2)n1,11.3% (inactive),–
CCNC(=O)CCc1nc(-c2ccc(C)cc2)no1,16.3% (inactive),–
O=C(CCCN1C(=O)c2cccc3cccc(c23)C1=O)N1CCN(Cc2ccc3c(c2)OCO3)CC1,4.42% (inactive),–
C[C@H]1CN([C@@H](C)CO)C(=O)CCCn2cc(nn2)CO[C@@H]1CN(C)C(=O)Nc1ccccc1,12.8% (inactive),–
Cc1cccc(N(CC(O)CN(C)C)S(=O)(=O)c2ccccc2)c1 (configuration not stated),-14.7% (inactive),–
COc1ccc(C(=O)Nc2c(Cl)cc(Cl)cc2C(=O)N2CCC(C)CC2)cc1,–,3.26 µM (active)
CN(c1ccccc1)S(=O)(=O)c1ccc(NC(=O)COc2ccccc2)cc1,-39.9% (inactive),–
CCCN(Cc1cc2cccc(C)c2[nH]c1=O)S(C)(=O)=O,0% (inactive),–
Cc1ccc(CN2CC(N3CCC(Cc4ccccc4)CC3)CS2(=O)=O)cc1 (configuration not stated),-1.68% (inactive),–
O=C(Nc1cc(S(=O)(=O)N2CCCCC2)ccc1Cl)C1COc2ccccc2O1 (configuration not stated),–,14.6 µM (active)

SMILES,"activity change, negative = cytotoxicity",Potency
CN(C)c1nc(Nc2ccc(Cl)c(Cl)c2)nc(N(C)C)n1,-2.76% (inactive),–
COc1ccc2c(c1)C(SCC(=O)NCc1ccccc1)CC(C)(C)O2 (configuration not stated),-13.6% (inactive),–
O=C(NCCN1CCOCC1)c1ccc2c(c1)N(Cc1cccc(Cl)c1)C(=O)c1ccccc1S2(=O)=O,29.9% (inactive),–
Cc1cc2c(C)nc(N/N=C/c3ccccc3)nc2o1,–,23.1 µM (active)
CCCCn1c(CNC(=O)C23CC4CC(CC(C4)C2)C3)nnc1SCC(=O)Nc1ccc(C)cc1,-26.2% (inactive),–
N#CCCC(C#N)(c1cccnc1)N1CCOCC1 (configuration not stated),26.1% (inactive),–
C[C@@H]1CC2=C(C(=O)OC(C)(C)O2)[C@@H](C2CC2)O1,0% (inactive),–
COc1cccc(Cn2cc(/C=N/NC(=O)c3cc(O)cc(O)c3)c3ccccc32)c1,-23.7% (inactive),–
Cc1ccc(NC(=O)CSc2nc(CSc3ccc(C)cc3)cc(=O)[nH]2)cc1,-17.7% (inactive),–
COc1ccc(S(=O)(=O)N2CCN(C(=O)NC3CCCCC3)CC2)cc1,2.42% (inactive),–
C/C(=N\N)c1c(-c2ccccc2)c2cc(Br)ccc2[nH]c1=O,10.2% (inactive),–
Fc1ccc2c(c1)C(c1cccnc1)=NNC(c1cccs1)=N2,–,11.6 µM (active)
CCN(CC)Cc1nc2sc(C)c(C)c2c(=O)[nH]1,0% (inactive),–
CC1CCCCN1C(=O)CCS(=O)(=O)Cc1ccccc1 (configuration not stated),27.6% (inactive),–
O=C(N/N=C/c1cccc(Br)c1)c1ccc(N2CCCC2=O)cc1,–,16.4 µM (active)
CC(O)(c1cccc(F)c1)c1nc(-c2ccc3c(c2)OCO3)cs1 (configuration not stated),3.39% (inactive),–
COc1ccc(C)c(Cn2c(-c3nonc3N)nc3ccccc32)c1,–,2.31 µM (active)
CN1OC[C@@H]2CN(S(=O)(=O)c3cccc(C(F)(F)F)c3)[C@H](c3ccc(-c4cc5ccccc5o4)cc3)C[C@@H]21,-10.5% (inactive),–
COc1ccc(C(=O)NNC(=S)NC(=O)c2ccccc2)cc1,-22.6% (inactive),–
O=C(/C=C\c1ccc2c(c1)OCO2)NC1(C(=O)Nc2ccc3c(c2)OCCO3)CCCCC1,0.694% (inactive),–
Cc1cccc2cc(CN(C(=O)c3cccs3)c3ccccc3)c(=O)[nH]c12,–,23.1 µM (active)
Cc1cc(C)c2c(=O)n3c(nc2c1)C(CC(C)C)NC(=O)c1cc2ccccc2cc1-3 (configuration not stated),-6.74% (inactive),–
